A short description of experiment [1]: antimalarial activity against Dd2 strain (AID 2302;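 active = growth inhibition above 50% at the single 2 µM test dose, taken to imply half-maximal potency below 2 µM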;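 also: 0% = DMSO untreated growth and 100% = chloroquine plus artemisinin killed control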). As to conditions: P. falciparum Dd2 in RBCs, LDH growth readout, 72 h; at 2 µM; stronger effect = higher value.
A short description of experiment [2]: HepG2 cytotoxicity, primary screen, cytotoxicity control for P. falciparum antimalarial project, cell-based, ATP luminescence (AID 2303;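 active = inhibition above 50%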;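 also: 0% = DMSO wells and 100% = digitonin-killed cells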). The note with it: HepG2 viability, 24-48 h, at 10 µM, stronger effect = higher value.
Experiment [3] addresses L-lactate dehydrogenase (Plasmodium falciparum (isolate CDC / Honduras)) (UniProt Q27743). The experiment is described as follows: PfLDH activity inhibition – cell lysate, 3D7 strain, counter-screen for P. falciparum growth inhibition project (AID 2304).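 Also: 0% = vehicle and 100% = reference inhibitor.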 As to conditions: P. falciparum 3D7 crude extract, LDH APAD/NBT absorbance; at 2 µM; stronger effect = higher value. For orientation: A counterscreen serves to expose hits that act by an unwanted route or on another target.

Experiment [4] in a line: inhibition of 3D7 malaria parasite growth – strain 3D7 (AID 2306).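 Also: 0% = DMSO wells and 100% = chloroquine plus artemisinin control wells.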 As to conditions: P. falciparum 3D7 erythrocytic growth, LDH absorbance, 72 h; at 2 µM; stronger effect = higher value.
The target in experiment [5] is Calcium-dependent protein kinase 1 (Plasmodium falciparum (isolate 3D7)) (UniProt P62344). The experiment is described as follows: PfCDPK1 kinase inhibitors, biochemical, TCAMS library (AID 1159585; cut-off not given, nearly all actives have IC50 up to about 0.98 µM;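 also: inhibitors leave more ATP so luminescence rises with inhibition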). The note with it: recombinant PfCDPK1, Kinase-Glo ATP depletion luminescence.
The target of experiment [6] is Plasmodium falciparum protein kinase 6 (PK6, PF3D7_1337100) (UniProt Q8IDW1). The experiment is described as follows: PfPK6 kinase inhibitors, biochemical, TCAMS library (AID 1159586). The note with it: recombinant PfPK6, Kinase-Glo ATP depletion luminescence. For orientation: In Kinase-Glo more light means more ATP remaining.
The target in experiment [7] is Protein kinase 7 (PK7), Plasmodium falciparum 3D7 (PF3D7_0213400) (UniProt Q7YTF7). The experiment is described as follows: inhibition of Plasmodium PK7 catalytic activity – biochemical, TCAMS antimalarial set, Kinase-Glo luminescence (AID 1159587). The note with it: recombinant PfPK7, Kinase-Glo ATP depletion luminescence.
Experiment [8] deals with Calcium-dependent protein kinase 4 (Plasmodium falciparum (isolate 3D7)) (UniProt Q8IBS5). The experiment is described as follows: PfCDPK4 kinase inhibitors, biochemical, TCAMS library (AID 1159588; cut-off not given, nearly all actives have IC50 up to about 0.91 µM). The note with it: recombinant PfCDPK4, Kinase-Glo ATP depletion luminescence.

A number with no mark means an inactive call. For some of these results: Results with a measured potency or affinity are listed apart. Active and inactive are the calls of the source. Unless noted, no rule for the calls is given here.

Chain of Plasmodium falciparum protein kinase 6 (PK6, PF3D7_1337100) (Q8IDW1 1-305): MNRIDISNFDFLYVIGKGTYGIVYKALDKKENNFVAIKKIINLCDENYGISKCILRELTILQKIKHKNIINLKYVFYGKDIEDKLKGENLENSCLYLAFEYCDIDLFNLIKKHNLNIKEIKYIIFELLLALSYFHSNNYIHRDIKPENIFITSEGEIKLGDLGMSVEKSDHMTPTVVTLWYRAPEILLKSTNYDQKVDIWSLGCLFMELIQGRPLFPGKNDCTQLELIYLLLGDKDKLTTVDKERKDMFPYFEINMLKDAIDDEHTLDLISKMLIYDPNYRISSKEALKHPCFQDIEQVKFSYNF
Chain of L-lactate dehydrogenase (Plasmodium falciparum (isolate CDC / Honduras)) (Q27743 whole entry, looked up): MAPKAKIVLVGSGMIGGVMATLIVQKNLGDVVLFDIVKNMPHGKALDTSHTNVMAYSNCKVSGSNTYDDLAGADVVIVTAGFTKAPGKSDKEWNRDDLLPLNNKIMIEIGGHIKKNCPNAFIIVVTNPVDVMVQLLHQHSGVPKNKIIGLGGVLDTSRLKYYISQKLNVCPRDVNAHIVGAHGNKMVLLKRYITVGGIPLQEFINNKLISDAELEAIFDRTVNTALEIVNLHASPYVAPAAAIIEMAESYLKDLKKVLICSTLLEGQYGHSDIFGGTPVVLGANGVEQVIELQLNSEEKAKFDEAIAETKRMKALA
Chain of Calcium-dependent protein kinase 4 (Plasmodium falciparum (isolate 3D7)) (Q8IBS5 whole entry, looked up): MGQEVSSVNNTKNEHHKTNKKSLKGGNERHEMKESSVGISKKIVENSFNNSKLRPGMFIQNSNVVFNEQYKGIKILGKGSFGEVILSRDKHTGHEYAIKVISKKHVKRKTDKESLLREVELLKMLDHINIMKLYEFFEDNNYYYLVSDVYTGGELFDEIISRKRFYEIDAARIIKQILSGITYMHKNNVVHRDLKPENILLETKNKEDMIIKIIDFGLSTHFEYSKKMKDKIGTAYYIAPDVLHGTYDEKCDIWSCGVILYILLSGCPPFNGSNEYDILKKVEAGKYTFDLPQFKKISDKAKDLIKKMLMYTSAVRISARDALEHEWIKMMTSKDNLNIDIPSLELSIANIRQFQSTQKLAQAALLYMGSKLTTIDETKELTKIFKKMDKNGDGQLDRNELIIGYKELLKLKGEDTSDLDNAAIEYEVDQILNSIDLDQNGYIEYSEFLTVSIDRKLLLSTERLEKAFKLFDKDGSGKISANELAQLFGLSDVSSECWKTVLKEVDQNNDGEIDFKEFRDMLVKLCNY
Chain of Protein kinase 7 (PK7), Plasmodium falciparum 3D7 (PF3D7_0213400) (Q7YTF7 1-343): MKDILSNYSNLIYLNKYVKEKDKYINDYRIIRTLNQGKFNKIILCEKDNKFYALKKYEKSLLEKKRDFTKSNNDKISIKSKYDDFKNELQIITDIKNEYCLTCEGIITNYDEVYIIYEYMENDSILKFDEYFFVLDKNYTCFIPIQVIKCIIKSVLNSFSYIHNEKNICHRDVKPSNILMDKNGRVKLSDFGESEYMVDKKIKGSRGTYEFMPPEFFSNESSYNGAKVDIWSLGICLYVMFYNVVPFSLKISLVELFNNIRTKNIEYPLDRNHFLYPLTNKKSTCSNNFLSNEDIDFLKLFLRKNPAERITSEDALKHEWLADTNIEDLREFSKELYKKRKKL
Chain of Calcium-dependent protein kinase 1 (Plasmodium falciparum (isolate 3D7)) (P62344 whole entry, looked up): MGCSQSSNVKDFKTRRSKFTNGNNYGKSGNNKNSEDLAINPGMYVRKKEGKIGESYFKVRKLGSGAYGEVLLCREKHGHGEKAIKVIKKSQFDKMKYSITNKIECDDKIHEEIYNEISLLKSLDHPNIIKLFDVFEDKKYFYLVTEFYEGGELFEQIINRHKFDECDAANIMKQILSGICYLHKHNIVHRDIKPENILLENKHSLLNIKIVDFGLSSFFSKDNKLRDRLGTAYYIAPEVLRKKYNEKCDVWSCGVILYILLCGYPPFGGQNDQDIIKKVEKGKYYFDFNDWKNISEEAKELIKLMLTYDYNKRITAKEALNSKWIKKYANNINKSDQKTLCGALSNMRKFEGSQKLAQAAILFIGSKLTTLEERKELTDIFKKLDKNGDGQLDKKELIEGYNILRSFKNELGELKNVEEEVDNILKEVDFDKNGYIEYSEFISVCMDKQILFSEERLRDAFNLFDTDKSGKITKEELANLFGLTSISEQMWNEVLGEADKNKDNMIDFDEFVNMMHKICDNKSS

Consider `Cn1c(Nc2cc(C(C)(C)C)on2)nc2cc(Nc3ccnc(Nc4cccc(S(=O)(=O)N5CCOCC5)c4)n3)ccc21`, for which the growth inhibition was 96% (active) in experiment [1] and 101% (active) in experiment [4]. For the same compound, the inhibition – broadly, the relative decrease from the control value, in per cent – was 32% in experiment [2] and 5% in experiment [3]. The result in experiment [5], in experiment [6], in experiment [7] and in experiment [8] was inactive.
As for `Nc1nc(N)c2c(ccc3nn(S(=O)(=O)N4CCCC4)cc32)n1`, the growth inhibition in experiment [1] was 0%; in experiment [4], 95% (active). Moreover, the inhibition is 69% (active) in experiment [2] and 9% in experiment [3]. In addition, the outcome in experiment [5], in experiment [6], in experiment [7] and in experiment [8] was inactive.
Consider `CN(C)CCNc1nccc(N2CCc3ncnc(Nc4ccc(OCc5cccc(F)c5)c(Cl)c4)c3C2)n1`, for which the values for the growth inhibition in experiment [1] and in experiment [4] were 97% (active) and 100% (active), respectively. The values for the inhibition in experiment [2] and in experiment [3] were 65% (active) and 6%, respectively. The outcome in experiment [5], in experiment [6], in experiment [7] and in experiment [8] was inactive.
For `COc1cc2nc(NCCc3ccccc3)nc(NCc3cnn(C)c3C)c2cc1OC`, the growth inhibition is 94% (active) in experiment [1] and 99% (active) in experiment [4]. Moreover, the inhibition in experiment [2] was 13%; in experiment [3], 0%. Moreover, the outcome in experiment [5], in experiment [6], in experiment [7] and in experiment [8] was inactive.
`COc1cc2c(c(Cl)c1OC)CCN(Cc1ccccc1)CC2c1ccc(NC(=O)C(F)(F)F)cc1` (stereo not given): the growth inhibition in experiment [1] was 79% (active); in experiment [4], 85% (active). In addition, the inhibition was 0% in experiment [2] and -2% in experiment [3]. For the same compound, the outcome in experiment [5], in experiment [6], in experiment [7] and in experiment [8] was inactive.
Regarding `Cc1ccccc1C1CCN(C2CCC(NC(=O)/C=C/c3cccc(Cl)c3)CC2)CC1` (stereo not given), the growth inhibition is 34% in experiment [1] and 98% (active) in experiment [4]. Further, the inhibition in experiment [2] was 70% (active); in experiment [3] it was -3%. The result in experiment [5], in experiment [6], in experiment [7] and in experiment [8] was inactive.
Regarding `CC(C)(C)c1nn(-c2ccccc2)c2[nH]c(=O)c(CNCc3ccc4c(c3)OCO4)cc12`, the growth inhibition in experiment [1] is 32%; in experiment [4], 92% (active). The inhibition in experiment [2] was 1%; in experiment [3], 3%. Besides, the result in experiment [5], in experiment [6], in experiment [7] and in experiment [8] was inactive.
Regarding `CCCN(CCC)C(=S)N=Nc1c(O)[nH]c2ccccc12`, the growth inhibition in experiment [1] is 86% (active); in experiment [4], 97% (active). The inhibition in experiment [2] is 28%; in experiment [3], -3%. The result in experiment [5], in experiment [6], in experiment [7] and in experiment [8] was inactive.
In the case of `O=C(C=NO)Nc1ccccc1[N+](=O)[O-]`, the growth inhibition in experiment [1] is -2%; in experiment [4] it was 99% (active). Also, the inhibition in experiment [2] was -14%; in experiment [3] it was -2%. The outcome in experiment [5], in experiment [6], in experiment [7] and in experiment [8] was inactive.
With `CCCc1cnc2nc(N)nc(N)c2c1C`, the growth inhibition is 3% in experiment [1] and 93% (active) in experiment [4]. In addition, the inhibition in experiment [2] is 68% (active); in experiment [3], -3%. Also, the outcome in experiment [5], in experiment [6], in experiment [7] and in experiment [8] was inactive.
For the compound `CC(C)NCc1ccc(-c2cccc(NC(=O)c3ccc(F)cc3)c2)cc1`, the growth inhibition in experiment [1] is 7%; in experiment [4], 91% (active). Further, the inhibition in experiment [2] was 28%; in experiment [3], 6%. Further, the outcome in experiment [5], in experiment [6], in experiment [7] and in experiment [8] was inactive.
As to `CN(Cc1cccc(F)c1)C1CCCN(c2cc(NC(=O)c3ccccc3)ccn2)C1` (stereo not given), the growth inhibition in experiment [1] was 50% (active); in experiment [4], 93% (active). The inhibition was 3% in experiment [2] and -3% in experiment [3]. For the same compound, the result in experiment [5], in experiment [6], in experiment [7] and in experiment [8] was inactive.
Regarding `CCOC(=O)CC[C@H](NC(=O)c1ccc(NS(=O)(=O)c2ccc(-c3cnc(N)[nH]c3=O)cc2)cc1)C(=O)OCC`, the growth inhibition in experiment [1] was 2%; in experiment [4] it was 95% (active). The inhibition in experiment [2] was 5%; in experiment [3] it was 4%. For the same compound, the result in experiment [5], in experiment [6], in experiment [7] and in experiment [8] was inactive.
For `Cc1cc(N2CCCC2)nc(Nc2ccc(NC(=O)C(C)Oc3ccccc3)cc2)n1` (stereo not given), the growth inhibition in experiment [1] was 58% (active); in experiment [4], 101% (active). Also, the inhibition was 42% in experiment [2] and -1% in experiment [3]. In addition, the result in experiment [5], in experiment [6], in experiment [7] and in experiment [8] was inactive.
As to `Cc1ccccc1C1CCN(C2CCC(NC(=O)/C=C/c3c(F)ccc(F)c3F)CC2)CC1` (stereo not given), the growth inhibition was 33% in experiment [1] and 82% (active) in experiment [4]. In addition, the inhibition in experiment [2] is 37%; in experiment [3], 1%. Also, the outcome in experiment [5], in experiment [6], in experiment [7] and in experiment [8] was inactive.
For the compound `CC(Nc1nc(Nc2ccc(F)cc2)nc(SCC(N)=O)n1)c1ccccc1` (stereo not given), the growth inhibition in experiment [1] was 87% (active); in experiment [4], 90% (active). Further, the values for the inhibition in experiment [2] and in experiment [3] were 14% and -2%, respectively. The result in experiment [5], in experiment [6], in experiment [7] and in experiment [8] was inactive.
As for `Cc1ccc(CN2CCCN(Cc3cccc(NC(=O)c4cc5ccccc5s4)c3)CC2)cc1`, the results for the growth inhibition in experiment [1] and in experiment [4] were 28% and 87% (active), respectively. Also, the inhibition is 32% in experiment [2] and -3% in experiment [3]. The outcome in experiment [5], in experiment [6], in experiment [7] and in experiment [8] was inactive.
With `Fc1cc(Cl)ccc1Nc1ccnc2cc(-c3ccc(CN4CCSCC4)o3)ccc12`, the figures for the growth inhibition in experiment [1] and in experiment [4] were 99% (active) and 100% (active), respectively. Moreover, the inhibition is 17% in experiment [2] and 0% in experiment [3]. Moreover, the outcome in experiment [5], in experiment [6], in experiment [7] and in experiment [8] was inactive.
Turning to `Cc1ccc2nc3ccccc3c(NCCN3CCN(C)CC3)c2c1`, the figures for the growth inhibition in experiment [1] and in experiment [4] were 6% and 101% (active), respectively. Also, the figures for the inhibition in experiment [2] and in experiment [3] were 19% and -7%, respectively. In addition, the outcome in experiment [5], in experiment [6], in experiment [7] and in experiment [8] was inactive.
With `CCCC1(NC[C@@H](O)[C@H](Cc2ccccc2)NC(=O)c2cc(NCC)cc(N3CCCCS3(=O)=O)c2)CCCC1`, the growth inhibition in experiment [1] was 97% (active); in experiment [4], 101% (active). Also, the figures for the inhibition in experiment [2] and in experiment [3] were -1% and -5%, respectively. The outcome in experiment [5], in experiment [6], in experiment [7] and in experiment [8] was inactive.
